A488 fluor: compound autofluorescence in A488 spectral region. compound autofluorescence, A488 spectral region, dye equivalency; Compound Type: qHTS ECL - MLSMR. max dye equivalency, M. 59,000 tested, 0.1% active. AID 591
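Compound autofluorescence was read in 100 mM Tris pH 8.0 after 15 min at room temperature, ex 480 nm/em 540 nm. Intensities were converted to A488 dye-equivalent concentration using an on-plate six-point A488 standard curve.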
Rhodamine fluor: rhodamine region autofluorescence | 59,000 tested, 0.05% active | max dye-equivalent concentration, M | Rhodamine-region fluorescence, 547/598 nm, Tris buffer; hits give high values | AID 594; in the data active = max dye-equivalent concentration above about 11 nM; inconclusive = between about 1.1 nM and that limit
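Intrinsic compound fluorescence, ex 547 / em 598 nm, CCD imager. Tris 100 mM pH 8.0; 15 min RT. Output = rhodamine dye-equivalent concentration at each compound concentration.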
TexasRed autofl: compounds fluorescent in Texas Red spectral region; Compound fluorescence, Texas Red channel, 547/618 nm; hits give high values; max dye-equivalent concentration, M; 59,000 tested, 0.06% active; AID 587; in the data active = max dye-equivalent concentration above about 10 nM; inconclusive = between about 1.1 nM and that limit
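qHTS profiling of intrinsic compound fluorescence; 100 mM Tris pH 8.0; 15 min RT; ex 547 / em 618 nm; response expressed as Texas Red dye-equivalent concentration from six-point plate standard.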
Resorufin autofl: resorufin region autofluorescence. Compound fluorescence, resorufin region 547/598 nm, buffer; hits give high values. max dye-equivalent concentration, M. 59,000 tested, 0.04% active
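Tris 100 mM pH 8.0; compound added, 15 min RT; CCD imager read, ex 547 nm/em 598 nm; signal normalized to resorufin standard curve (six concentrations per plate) as dye-equivalent concentration.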
A647 autofl: compound autofluorescence in A647 spectral region. Compound fluorescence, A647 channel (570/671 nm), Tris buffer. max dye-equivalent concentration, M. 59,000 tested, under 10 active. AID 592
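Fluorescence read (570 nm ex, 671 nm em) after 15 min RT incubation of compounds in 100 mM Tris buffer, pH 8.0; values expressed as dye-equivalent concentration against a six-point A647 standard series on each plate.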
Fluorescein fluor: compound fluoresces in the fluorescein spectral region; 59,000 tested, 0.91% active; Compound autofluorescence, 480/540 nm, fluorescein-equivalent; hits give high values; max fluorescein-equivalent concentration, M; in the data active = max fluorescein-equivalent concentration above about 10 nM; inconclusive = between about 1.1 nM and that limit
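Compounds (23 nL) in 100 mM Tris pH 8.0, 15 min at room temperature, then fluorescence read at 480 nm excitation/540 nm emission. Signal converted to fluorescein-equivalent concentration from an on-plate fluorescein standard curve.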
Numbers stand for hits; – = inactive; ? = inconclusive; ! = a repeat was not active. An excerpt weighted towards active compounds, which were near 0.95% of everything screened. Unless noted, the rule behind the calls is not given here.

SMILES	A488 fluor	Rhodamine fluor	TexasRed autofl	Resorufin autofl	A647 autofl	Fluorescein fluor
CC(=O)OCC(=O)[C@@]1(O)CC[C@@H]2[C@@H]3CCC4=CC(=O)CC[C@@]4(C)[C@H]3C(=O)C[C@]21C	–	–	?	–	–	–
O=C(O)c1cc2ccccc2c(Cc2cc3ccccc3c(C(=O)O)c2O)c1O (tested in a mixture with another compound)	–	–	–	–	–	?
CCN1C(=S)SC(=O)C1=C1C=C(C)N(Cc2ccco2)C(C)=C1	–	–	?	–	–	?
CCCn1c(=NC(=O)c2ccncc2)c(C#N)cc2c(=O)n3cccc(C)c3nc21	–	–	–	–	–	1.2e-08M
CCCCOC(=O)CSc1nc(N)c(C#N)c(-c2ccc(OCC)cc2)c1C#N	–	–	?	–	–	–
CCOC(=O)c1n[nH]c2ccccc12	–	–	–	–	–	?
CCOC(=O)N1CCN(Cc2nc3c(c(=O)n(C)c(=O)n3C)n2CCCc2ccccc2)CC1	?	?	?	?	–	5.6e-08M
COc1cccc(=O)c2c(C)oc(C)c12	?	–	–	–	–	7.1e-08M
Fc1ccccc1N1CCN(c2nc3ccccc3n3nnnc23)CC1	–	–	–	–	–	1.61e-08M
CC(=O)NCCN=C(C)c1sc2ccccc2c1O	–	–	?	–	–	?
C=CCn1c(=O)/c(=C/c2ccc(C)o2)s/c1=C(/C#N)C(=O)c1ccccc1	?	–	–	–	–	9.85e-08M
CC(=O)c1c[nH]c2ccc(C)cc2c1=O	–	–	–	–	–	?
O=C(c1ccco1)[C@@H]1[C@@H]2C(=O)N(c3ccc(Br)cc3)C(=O)[C@@H]2C2c3ccccc3C=CN21 (stereo partly specified)	–	–	?	–	–	?
CN(C)c1ncc2nc(-c3cc(F)cc(F)c3)c(=O)n(Cc3cccs3)c2n1	–	–	?	–	–	?
COc1cccc2c1C(=O)c1c(O)c3c(c(O)c1C2=O)C[C@](O)(C(C)=O)C[C@H]3O[C@@H]1C[C@H](N)[C@H](O)[C@H](C)O1	?	6.02e-08M	5.91e-08M	4.52e-08M	–	1.99e-07M
C=Cc1c(C)c2cc3[nH]c(cc4nc(cc5nc(cc1[nH]2)C(C)=C5CCC(=O)O)C(CCC(=O)O)=C4C)c(C)c3C=C	–	–	1.01e-08M	–	–	?
CC(C)C[C@H](NC(=O)[C@@H](O)[C@@H](N)Cc1ccccc1)C(=O)O	–	–	–	–	–	?
COC(=O)c1ccc2c(c1)SC1=C(CCCC1=O)N2	?	2e-08M	2.13e-08M	1.86e-08M	–	5.27e-08M
CC(=O)[C@@]1(O)Cc2c(O)c3c(c(O)c2[C@H](O[C@H]2C[C@H](N)[C@H](O)[C@H](C)O2)C1)C(=O)c1ccccc1C3=O	2.41e-08M	4.2e-08M	?	2.37e-08M	–	4.69e-07M
CC(=Nc1ccc(O)cc1)c1sc2ccccc2c1O	?	–	?	–	–	1e-07M
CN1CCc2c(sc3c2C(=O)NC(c2ccccn2)N3)C1 (stereo unspecified)	?	?	1.25e-08M	?	–	5.58e-08M
COc1cccc(Nc2ncc3nc(-c4ccccc4)c(=O)n(C[C@H]4CCCO4)c3n2)c1	–	–	–	–	–	1.1e-08M
O=C(O)c1ccc2c(c1C(=O)O)C(=O)OC2(c1ccc(O)cc1)c1ccc(O)cc1	–	–	–	–	–	–
CC1(C)CC(=O)C2=C(C1)OC(N)=C(C#N)C21CCN(Cc2ccccc2)CC1	?	–	–	–	–	3.17e-08M
CCOC(=O)c1cnc(-n2nc(C)cc2C)nc1NC	–	–	–	–	–	1.02e-08M
SMILES	A488 fluor	Rhodamine fluor	TexasRed autofl	Resorufin autofl	A647 autofl	Fluorescein fluor
N#C[C@@H]1[C@@H]2C(=O)N(c3ccc4c(c3)OCCO4)C(=O)[C@@H]2C2c3ccccc3C=CN21 (stereo partly specified)	–	?	?	?	–	1.33e-08M
Cc1oc(C)c2c(=O)ccc3c(c12)OC(N)=C(C#N)C3c1ccccc1Cl (stereo unspecified)	–	–	–	–	–	1.5e-08M
O=C(O)CN(CCN(CC(=O)O)CC(=O)O)CC(=O)O.[Cu]	–	–	?	–	–	–
CC(=O)[C@H]1[C@H]2[C@H](C(=O)[C@@H]3OC[C@H]2O3)[C@@H]2c3ccccc3C=CN12	–	–	–	–	–	?
O=C(O)[C@@H]1[C@@H]2C[C@H]3c4[nH]c5ccccc5c4CCN3C[C@@H]2CC[C@@H]1O	–	–	–	–	–	1.7e-08M!
COc1cccc2c1C(=N)c1c(O)c3c(c(O)c1C2=O)C[C@](O)(C(C)=O)C[C@@H]3O[C@H]1C[C@H](N)[C@@H](O)[C@H](C)O1	–	?	1.01e-08M	–	–	–
C[C@H]1CC(C)(C)C[C@@](OCCN2CCCCC2)(c2ccccc2)C1	–	–	–	–	–	?

High-throughput results as filed in PubChem BioAssay.
